Results as given in PubChem BioAssay (NCATS).
Results filed as inconclusive are left out. The source made the active and inactive calls. Unless noted, calls come from the whole dose curve; as a rule, active = well fitted curve in the direction sought with a large enough effect; inconclusive = small, poorly fitted or top-dose-only effect, or another doubt; inactive = no such curve, though single readings can be large; an effect the other way counts as inactive or inconclusive.

What was measured:
[1] = qHTS profiling of the MIPE4 collection as inhibitors of Plasmodium falciparum (3D7) proliferation (AID 743344; call rule not given here;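 note: scaled between DMSO vehicle wells and 0.29 µM artemisinin as full inhibition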); details: P. falciparum 3D7 in erythrocytes, SYBR Green DNA fluorescence, 72 h; at 28.5 µM unless noted
In short: (§1)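 Erythrocytes infected with P. falciparum (0.3% parasitemia, 2.5% hematocrit) incubated with compounds 72 h at 37 C, 5% CO2. Lysis with saponin/Triton buffer containing SYBR Green I, overnight at room temperature in the dark; DNA fluorescence (485/535 nm) normalised to 0.29 uM artemisinin and DMSO.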

[2] = qHTS profiling of the MIPE4 collection as inhibitors of Plasmodium falciparum (DD2) proliferation (Rep 2) (AID 743346; call rule not given here); details: P. falciparum Dd2 in erythrocytes, SYBR Green DNA, 72 h; at 28.5 µM unless noted
In short: as §1

[3] = qHTS profiling of the MIPE4 collection as inhibitors of Plasmodium falciparum (HB3) proliferation (AID 743347; call rule not given here;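 note: plate controls were DMSO vehicle wells for no effect and artemisinin wells for full effect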); details: P. falciparum HB3 in erythrocytes, SYBR Green DNA, 72 h; at 28.5 µM unless noted
In short: as §1

[4] = High-throughput drug toxicity screening in the BPDCN cell line Gen2.2 (AID 1224824; call rule not given here); details: Gen2.2 BPDCN cells; at 45.8 µM (top of the series) unless noted
In short: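 Readout is ATP luminescence from Gen2.2 cells after two days of drug exposure in serum-containing medium at 37 °C. Values express percent activity, with vehicle defining full signal and 9.2 uM bortezomib defining zero.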

[5] = High-throughput drug toxicity screening in the BPDCN cell line Cal-1 (AID 1224825; call rule not given here); details: Cal-1 BPDCN cell viability, qHTS; at 45.8 µM (top of the series) unless noted
In short: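 500 Cal-1 cells/well, RPMI + glutamine + 10% FBS (phenol red-free); cpd added by pin tool; 48 h, 37C, 5% CO2; CTG 15 min RT, lumi read. Normalised: DMSO 100%, bortezomib 9.2 uM 0%.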

[6] = qHTS assay for measurement of the activity of small molecule inhibitors on Zika virus induced Caspase-3 activity in human iPSC derived neural progenitor cells (hNPCs) (AID 1224857); note: nearly all actives have a fitted effect of over 65% in size; note: potency is the fitted concentration of half-maximal effect
In short: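 hNPCs seeded 350 cells/well, cultured 16–20 h; compounds added 1 h before ZIKV (2 FFU/cell), 37 C 6 h. Caspase-Glo 3/7 luminescence after 30 min RT; % inhibition from induction scaled to uninfected (0%) and infected (100%) wells.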

[7] = qHTS assay for measurement of the activity of small molecule inhibitors on Zika virus induced Caspase-3 activity in human astrocytoma cells (AID 1224859); note: potency is the fitted concentration of half-maximal effect
In short: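 Luminescence read-out (Caspase-Glo 3/7, 30 min RT) of caspase activity in SNB-19 cells infected 6 h with ZIKV, 2 FFU/cell, after 1 h compound pretreatment; % inhibition from induction normalised to uninfected (0%) and infected (100%) wells.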

[8] = qHTS Screen of the MIPE 4.0 Collection Against Ewings Sarcoma (TC71) (AID 1259253); note: nearly all actives have a fitted effect of over 40% in size; note: potency is the fitted concentration of half-maximal effect
In short: (§2)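 After a 4 h attachment period in RPMI/5% FBS, cells were pin-dosed with test compounds; DMSO served as negative and 9.2 uM bortezomib (final) as positive control. Luminescent CellTiter-Glo signal at 48 h defined viability.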

[9] = qHTS Screen of the MIPE 4.0 Collection Against Ewings Sarcoma (EW8) (AID 1259255); note: nearly all actives have a fitted effect of over 35% in size; note: potency is the fitted concentration of half-maximal effect;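 for viability: 100% = DMSO-treated cells and 0% = medium-only wells without cells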
In short: as §2

[10] = qHTS profiling for inhibitors of Plasmodium falciparum (HB3) proliferation (AID 743324); details: Plasmodium falciparum HB3 blood-stage proliferation; at 28.7 µM (top of the series) unless noted;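 note: 100% = DMSO vehicle wells and 0% = artemisinin-treated control wells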
In short: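 P. falciparum HB3 grown in erythrocytes (0.3% parasitemia, 2.5% hematocrit final) with compound for 72 h at 37 C, 5% CO2. Parasite DNA detected by SYBR Green after saponin/triton lysis overnight; normalized to 0.29 uM artemisinin and DMSO.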

[11] = qHTS profiling of the MIPE4 collection as inhibitors of Plasmodium falciparum (DD2) proliferation (AID 743345; call rule not given here); details: P. falciparum Dd2 in erythrocytes, SYBR Green DNA, 72 h; at 28.5 µM unless noted
In short: as §1

[12] = Identifying Small Molecule Inhibitors of Pancreatic Cancer Stem Cells (SN12C, Spheroid) (AID 1259360); details: Potency: SN12C spheroid viability; note: potency is the fitted concentration of half-maximal effect;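 for viability (% of control): 100% = DMSO-treated cells and 0% = wells without cells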
In short: (§3)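 Monolayer and spheroid cultures are compared. Spheroids form over 14 days in stem cell medium on hydrogel-coated low-attachment plates, then are exposed to compound for 48 h before CellTiter-Glo luminescence.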

[13] = Identifying Small Molecule Inhibitors of Pancreatic Cancer Stem Cells (A278, Adherent) (AID 1259361);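 note: viability read after 48 h compound exposure; nearly all actives have a fitted effect of over 35% in size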;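 for viability (% of control): 100% = DMSO-treated cells and 0% = cell-free media-only wells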
In short: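 Adherent (2D) versus sphere (3D) formats; spheres generated 14 d in SCM beforehand. Compound transferred by pin tool after 4 h, 48 h incubation, CellTiter-Glo endpoint.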

[14] = qHTS Screen of the MIPE 4.0 Collection Against Ewings Sarcoma (TC32) (AID 1259256); note: nearly all actives have a fitted effect of over 45% in size; note: potency is the fitted concentration of half-maximal effect
In short: as §2

[15] = Identifying Small Molecule Inhibitors of Pancreatic Cancer Stem Cells (Panc1, Adherent) (AID 1259362); details: Potency: viability; note: potency is the fitted concentration of half-maximal effect;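 for viability, % of control: compound exposure lasted 48 h before the viability read; plate controls were DMSO-treated cells for no effect and cell-free media wells for full effect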
In short: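 Spheroids grown 14 days in stem cell media on hydrogel-coated nonadherent plates; 2D lines seeded directly. Compounds added after 4 h attachment, 48 h at 37C, 5% CO2; CellTiter-Glo luminescence normalized to DMSO (no inhibition) and no-cell wells (full inhibition).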

[16] = Identifying Small Molecule Inhibitors of Pancreatic Cancer Stem Cells (Panc1, Spheroid) (AID 1259359);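 note: potency is the fitted concentration of half-maximal effect; compound exposure lasted 48 h before reading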
In short: as §3

Structure (SMILES) | parasite growth, % of DMSO control [1] [%] | parasite growth, % of control (lower = inhibition) [2] [%] | growth, % of control [3] [%] | cell viability, % of control (lower = more cytotoxic) [4] [%] | viability (% of control) [5] [%] | Potency [6] | Potency [7] | Potency [8] | Potency [9] | remaining proliferation (% of control), lower = more inhibition [10] [%] | parasite growth remaining, % of DMSO control (lower = more inhibition) [11] [%] | Potency [12] | IC50 (viability decrease) [13] | Potency [14] | Potency [15] | Potency [16]
Cc1cccc2c1CC[C@H](CN1CCC(c3c(Cl)cccc3Cl)CC1)C[C@@H]2O | 8.94 | 25 | 9.19 | 140 | 43.1 | inactive | inactive | 5.9 µM (active) | 14.8 µM (active) | – | – | – | – | – | – | –
CCC=CC[C@H]1C(=O)CC[C@@H]1CC(=O)OC | 62.5 | 86.4 | 79.8 | 137 | 107 | inactive | inactive | 16.6 µM (active) | inactive | 113 | 109 | inactive | inactive | – | – | –
COc1ccc2nc3cc(Cl)ccc3c(Nc3cc(CN4CCCC4)c(O)c(CN4CCCC4)c3)c2n1 | 7.61 | 7.91 | 13.2 | 21.4 | 8.39 | inactive | inactive | 14.8 µM (active) | 26.4 µM (active) | -0.744 | 6.47 | – | – | 16.6 µM (active) | – | –
CCCCC(C=O)NC(=O)C(CC(C)C)NC(=O)OCc1ccccc1 (stereo not given) | 4.5 | 9.29 | – | 52.9 | 62.2 | inactive | inactive | inactive | 11.8 µM (active) | – | 8.7 | – | – | – | – | –
CC[C@@H]([C@H](C)O)n1ncn(-c2ccc(N3CCN(c4ccc(OCC5CO[C@@](Cn6cncn6)(c6ccc(F)cc6F)C5)cc4)CC3)cc2)c1=O (stereo not given in full) | 6.37 | 20.2 | 5.52 | 169 | 108 | inactive | inactive | inactive | inactive | – | 9.01 | – | – | – | – | –
COc1ccc2c(c1)CC[C@H]1[C@@H]2CC[C@]2(C)[C@@H](NCCCCCCN3C(=O)C=CC3=O)CC[C@H]12 | – | – | – | 154 | 43 | inactive | inactive | 16.6 µM (active) | inactive | – | 95.3 | 20.9 µM (active) | 20.9 µM (active) | – | inactive | –
CNC(=O)c1cc(Oc2ccc(NC(=O)Nc3ccc(Cl)c(C(F)(F)F)c3)c(F)c2)ccn1 | 5.25 | 11.8 | 4.74 | 16.6 | 31.5 | inactive | inactive | 20.9 µM (active) | 20.9 µM (active) | 1.38 | 33.1 | 18.7 µM (active) | 16.6 µM (active) | 20.9 µM (active) | 20.9 µM (active) | 20.9 µM (active)
C=CCc1cccc(C=NNC(=O)CN2CCN(Cc3ccccc3)CC2)c1O | 38.6 | 19.3 | 97.7 | 67.9 | 11.1 | inactive | inactive | 4.69 µM (active) | 10.5 µM (active) | – | 23.3 | – | – | – | – | –
O=C(C=Cc1ccc(O)cc1)c1ccc(O)cc1O | 19.6 | 39.1 | 15.1 | 1.49 | 4.05 | 1.66 µM (active) | 2.09 µM (active) | 14.8 µM (active) | 20.9 µM (active) | – | 52.6 | – | – | 16.6 µM (active) | – | –
COC(=O)N1CCN(Cc2cccc(NC(=O)Nc3ccc(C)nc3)c2F)CC1 | 20.8 | 41.1 | – | 149 | 90.8 | inactive | inactive | 8.33 µM (active) | inactive | – | 71.8 | – | – | inactive | – | –
CN(C(Cc1ccc(OS(=O)(=O)c2cccc3cnccc23)cc1)C(=O)N1CCN(c2ccccc2)CC1)S(=O)(=O)c1cccc2cnccc12 (stereo not given) | – | 10.8 | 8.15 | 116 | 85.3 | inactive | inactive | 18.7 µM (active) | 14.8 µM (active) | – | 7.38 | – | – | 16.6 µM (active) | – | –
